# Data taken from PubChem BioAssay (NCATS).
# Several values for one entry are separate records, joined by “and”; a condition that tells them apart may be missing. Identical values can stand only once. Inconclusive results are not listed. Values without a mark were called inactive. Activity calls are given as the source filed them. Calls come from the whole dose curve; as a rule, active = well fitted curve in the direction sought with a large enough effect; inconclusive = small, poorly fitted or top-dose-only effect, or another doubt; inactive = no such curve, though single readings can be large; an effect the other way counts as inactive or inconclusive.
# Tests used:
# [1] = target: Cellular tumor antigen p53 (Homo sapiens) (UniProt P04637); assay: Primary qHTS for small molecule compounds that upregulate eGFP-tagged delta133p53alpha (in N-terminal) cells. (AID 2060322); conditions: NCI-H358 eGFP-delta133p53alpha fluorescence, 24 h; activation: hits give high values; note: nearly all actives have a fitted effect of over 75% in size; note: potency is the fitted concentration of half-maximal effect;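 for activation: series mostly up to about 56 µM; 0% = DMSO vehicle and 100% = reference activator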
# Chain of Cellular tumor antigen p53 (Homo sapiens) (P04637 whole entry, looked up): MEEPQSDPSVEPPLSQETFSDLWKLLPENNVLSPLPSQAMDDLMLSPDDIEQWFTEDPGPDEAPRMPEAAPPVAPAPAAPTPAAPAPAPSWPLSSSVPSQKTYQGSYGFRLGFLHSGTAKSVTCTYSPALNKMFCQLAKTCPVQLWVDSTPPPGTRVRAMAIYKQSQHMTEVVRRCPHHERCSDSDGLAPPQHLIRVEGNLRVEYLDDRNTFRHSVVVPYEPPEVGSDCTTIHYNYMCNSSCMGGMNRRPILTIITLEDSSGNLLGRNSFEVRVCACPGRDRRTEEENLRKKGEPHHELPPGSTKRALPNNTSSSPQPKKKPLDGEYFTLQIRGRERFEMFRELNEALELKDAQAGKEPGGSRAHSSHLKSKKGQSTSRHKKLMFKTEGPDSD
# Procedure, shortened: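 NCI-H358 cells pre-induced 24 h with 10 ng/ml doxycycline to express N-terminal eGFP-delta133p53alpha, then dosed 24 h at 37C without doxycycline; fixed, Hoechst-stained, GFP intensity by laser scanning cytometry, normalized to DMSO (0%) and 57.5 uM 5-azacytidine (100%).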
# [2] = target: Aldehyde dehydrogenase, mitochondrial (Homo sapiens) (UniProt P05091); assay: qHTS for Inhibitors of the Aldehyde Dehydrogenase Family (ALDH2) Primary screen (AID 2061308);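 note: plate controls were vehicle for no effect and reference inhibitor for full effect; nearly all actives have a fitted effect of over 55% in size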
# [3] = target: Retinaldehyde dehydrogenase 3 (Homo sapiens) (UniProt P47895); assay: qHTS for Inhibitors of the Aldehyde Dehydrogenase Family (ALDH1A3) Primary screen (AID 2061315);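 note: plate controls were DMSO vehicle for no effect and reference inhibitor for full effect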
# [4] = BET inhibitor-based combinations targeting novel dependencies in MECOM-rearranged (r) AML: OCI-AML3 cell line (AID 2202232); conditions: Potency: OCI-AML3 viability; note: potency is the fitted concentration of half-maximal effect; nearly all actives have a fitted effect of over 35% in size
# Procedure, shortened: (§1)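 Viability of cells (500 per well) is scored by luminescent CellTiter-Glo at 48 hr post-dosing. Eleven-point titrations are normalized to DMSO and empty controls and reduced to AUC values.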
# [5] = BET inhibitor-based combinations targeting novel dependencies in MECOM-rearranged (r) AML: MV-4-11 cell line (AID 2202233); note: potency is the fitted concentration of half-maximal effect; nearly all actives have a fitted effect of over 45% in size
# Procedure, shortened: (§2)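 Using pin-tool transfer, drugs were added in 11 doses to cells (500/well), incubated 48 hr, and assessed with CellTiter-Glo. Z-AUC is a mean-centring transformation applied separately to each screened line.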
# [6] = BET inhibitor-based combinations targeting novel dependencies in MECOM-rearranged (r) AML: HNT-34 cell line (AID 2202234); note: potency is the fitted concentration of half-maximal effect; nearly all actives have a fitted effect of over 35% in size
# Procedure, shortened: as §2
# [7] = BET inhibitor-based combinations targeting novel dependencies in MECOM-rearranged (r) AML: UCSD-AML1 cell line (AID 2202235); note: nearly all actives have a fitted effect of over 40% in size; note: potency is the fitted concentration of half-maximal effect
# Procedure, shortened: as §2
# [8] = BET inhibitor-based combinations targeting novel dependencies in MECOM-rearranged (r) AML: AML-191 cell line (AID 2202236; note: nearly all actives have a fitted effect of over 35% in size; note: potency is the fitted concentration of half-maximal effect)
# Procedure, shortened: as §1
# [9] = BET inhibitor-based combinations targeting novel dependencies in MECOM-rearranged (r) AML: AML-194 cell line (AID 2202237; note: nearly all actives have a fitted effect of over 40% in size; note: potency is the fitted concentration of half-maximal effect)
# Procedure, shortened: as §1
# [10] = BET inhibitor-based combinations targeting novel dependencies in MECOM-rearranged (r) AML: SET-2 cell line (AID 2202231); conditions: SET-2 AML cells viability, CellTiter-Glo luminescence, 48 h; viability: hits give low values, series mostly up to about 46 µM;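 note: plate controls were DMSO treated cells for no effect and wells without cells for full effect; nearly all actives have a fitted effect of over 35% in size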
# Procedure, shortened: as §1
SMILES,activation [1],Potency [2],Potency [3],Potency [4],Potency [5],Potency [6],Potency [7],Potency [8],Potency [9],Potency [1],viability [10]
Cc1ccc(Nc2nccc(N(C)c3ccc4c(C)n(C)nc4c3)n2)cc1S(N)(=O)=O,13% and -7.12% and -16.1%,inactive,inactive,16.6 µM (active),5.25 µM (active),6.61 µM (active),18.6 µM (active),18.6 µM (active),18.6 µM (active),,
CN(C)C/C=C/C(=O)Nc1cccc(C(=O)Nc2cccc(Nc3ncc(Cl)c(-c4c[nH]c5ccccc45)n3)c2)c1,,inactive,inactive,0.166 µM (active),0.0033 µM (active),0.235 µM (active),0.209 µM (active),0.468 µM (active),,0.239 µM (active),
COc1nc(-c2ccc3c(c2)OCO3)n(-c2ccc(NC(=O)CSc3ccccc3)cc2)n1,2.57% and -11.7%,inactive,inactive,,,,inactive,inactive,inactive,,97.5%
COCCOc1ccc2c(c1)ncn2-c1ccc2cccc(N3CCC(N)CC3)c2n1,,inactive,inactive,9.34 µM (active),0.0186 µM (active),7.42 µM (active),5.25 µM (active),2.09 µM (active),2.35 µM (active),16.9 µM (active),
CS(=O)(=O)CCNCc1ccc(-c2ccc3ncnc(Nc4ccc(OCc5cccc(F)c5)c(Cl)c4)c3c2)o1,,inactive,inactive,23.5 µM (active),18.6 µM (active),3.72 µM (active),inactive,26.3 µM (active),,26.9 µM (active),
